The text below walks through data of ChEMBL document CHEMBL1961873, “Compounds: GSK PKIS; Assays: Nanosyn kinase panel” (2012).

The first experiment has as its target T1, Dual specificity protein kinase TTK (Homo sapiens) (UniProt P33981).
T1 sequence (whole entry): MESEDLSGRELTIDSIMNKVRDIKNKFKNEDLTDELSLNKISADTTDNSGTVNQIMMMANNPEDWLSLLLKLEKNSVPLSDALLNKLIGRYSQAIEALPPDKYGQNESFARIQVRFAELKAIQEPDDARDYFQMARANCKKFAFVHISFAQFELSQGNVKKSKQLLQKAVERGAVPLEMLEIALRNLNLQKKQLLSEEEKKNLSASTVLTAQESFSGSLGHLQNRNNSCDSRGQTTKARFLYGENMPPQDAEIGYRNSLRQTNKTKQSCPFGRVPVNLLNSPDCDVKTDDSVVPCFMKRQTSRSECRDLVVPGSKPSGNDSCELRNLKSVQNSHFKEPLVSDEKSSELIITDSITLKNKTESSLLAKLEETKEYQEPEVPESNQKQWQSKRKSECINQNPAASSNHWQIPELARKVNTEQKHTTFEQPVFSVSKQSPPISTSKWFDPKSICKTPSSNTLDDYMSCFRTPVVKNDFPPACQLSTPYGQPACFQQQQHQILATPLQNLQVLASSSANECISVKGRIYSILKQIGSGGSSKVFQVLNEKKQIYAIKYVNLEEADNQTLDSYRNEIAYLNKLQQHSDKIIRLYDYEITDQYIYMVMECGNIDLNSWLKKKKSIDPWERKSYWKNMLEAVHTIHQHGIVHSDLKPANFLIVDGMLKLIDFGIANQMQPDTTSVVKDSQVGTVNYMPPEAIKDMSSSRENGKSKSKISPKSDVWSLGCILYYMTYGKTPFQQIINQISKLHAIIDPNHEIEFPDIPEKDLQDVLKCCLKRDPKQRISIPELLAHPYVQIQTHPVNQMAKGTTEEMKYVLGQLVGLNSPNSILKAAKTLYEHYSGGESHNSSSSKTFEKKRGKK
Conditions: at 0.1 µM.
In the case of `Fc1ccc(-c2c(-c3ccncc3)nc3n2CCS3)cc1`, the inhibition (in general, the drop in the measured response relative to a control, in per cent) amounted to 5.74%. Take `C/C(Nc1ccc(S(N)(=O)=O)cc1)=C1/C(=O)Nc2ccccc21`: the inhibition was found to be 8.06%.

For `C[C@@H](Oc1cc(-n2cnc3ccc(OC4CCN(C)CC4)cc32)sc1C(N)=O)c1ccccc1Cl`, the inhibition amounted to 6.06%. Regarding `COc1cc(N2CCN(C(C)C)CC2)ccc1Nc1nc(Nc2ccc(F)cc2C(=O)NC[C@@H](O)CO)c2cc[nH]c2n1`, the inhibition is 74%. Same read-out and setting: under `Cc1nnc(-c2ccc(C)c(-c3ccc(C(=O)NCc4ccc(Cl)cc4)cc3)c2)o1` stands 11.7%; under `COc1ccc2ncn(-c3cc(O[C@H](C)c4ccccc4Cl)c(C(N)=O)s3)c2c1`, 6.36%; under `COc1cc(Nc2ncc3c(C)nc(-c4cccc(Oc5ccccc5)c4)n3n2)cc(OC)c1OC`, 3.03%. Same read-out and setting: under `CN(C)CCCNc1nccc(-c2c(-c3ccc(F)cc3)nn3cc(C(F)(F)F)ccc23)n1` stands 2.37%. On to `CS(=O)(=O)CCNCc1ccc(-c2ccc3ncnc(Nc4ccc(OCc5ccccc5)c(Br)c4)c3c2)o1`, for which the inhibition is 11.1%. The same measure, in the same setting: under `COc1cc2ncn(-c3cc(OCCc4ccccc4)c(C(N)=O)s3)c2cc1OC` stands 1.17%; under `O=C(NCC1CC1)c1ccc(-c2cccc(C(=O)NC3CC3)c2)cc1`, 2.34%.

As to `CN1CCN(CCCNc2nc3ccc(Oc4ccc(NC(=O)Nc5cc(C(F)(F)F)ccc5F)cc4)cc3[nH]2)CC1`, the inhibition came to 1.87%. For the molecule `CN(C)c1ccc2c(c1)/C(=C/Nc1ccc(S(N)(=O)=O)cc1)C(=O)N2`, the inhibition turned out to be 5.45%. Same read-out and setting: under `Clc1ccc(CNc2nccc(-c3cnn4ncccc34)n2)cc1` stands 0.13%; under `COc1cccc(-n2cnc3c(N/N=C/c4ccncc4)ncnc32)c1`, 0.25%. Regarding `COc1ccc2cc(-c3c(-c4ccncc4)nc(-c4ccc([S+](C)[O-])cc4C)n3C)ccc2c1` (stereo unspecified), the inhibition is -1.41%. For the molecule `c1ccc(-c2n[nH]cc2-c2ccnc(-c3ccc(OCCN4CCOCC4)cc3)c2)nc1`, the inhibition is -2.01%. Same read-out and setting: under `COc1cc2ncn(-c3cc(OCc4cccs4)c(C(N)=O)s3)c2cc1OC` stands 4.76%; under `CNC(=O)c1cncc(/C=C/c2c(C)cccc2C)c1`, 1.49%. On the same count and under the same terms, under `COc1cc(C)c(N(C)C(=O)CN(C)C)cc1Nc1nc(Nc2cccc(F)c2C(N)=O)c2cc[nH]c2n1` stands 4.16%; under `C#Cc1cccc(Nc2ncnc3ccc(OCCCCNCCS(C)(=O)=O)cc23)c1`, 9.49%; under `COC(=O)Nc1nc2ccc(Sc3ccc(NC(=O)Nc4cc(C(F)(F)F)ccc4F)cc3)cc2[nH]1`, 1.23%. In the case of `CCc1nccc2c1nc(-c1nonc1N)n2CC`, the inhibition turned out to be 3.28%. On the same count and under the same terms, the result for `COc1cc(Nc2ncc3c(C)nc(-c4cccc(C(F)(F)F)c4)n3n2)cc(OC)c1OC` reads 8.36%. On to `O=C1Nc2ccc(I)cc2C1=Cc1cc(Br)c(O)c(Br)c1`, for which the inhibition came to 10.4%.

For `COc1cc2ncn(-c3cc(OCc4ccccc4C(F)(F)F)c(C(C)=O)s3)c2cc1OC`, the inhibition was 6.18%. Same read-out and setting: under `O=C(Nc1ccc(Oc2ccc3[nH]c(NC(=O)c4ccccc4)nc3c2)cc1)Nc1cc(C(F)(F)F)ccc1F` stands 5.51%; under `c1ccc(Oc2ccc(Nc3ncc(-c4ccccc4)o3)cc2)cc1`, 2.58%. For `Fc1ccc(-c2ncn(CCCN3CCOCC3)c2-c2ccncc2)cc1`, the inhibition was found to be 5.04%. Turning to `CCS(=O)(=O)c1ccc(OC)c(Nc2ncc(-c3cccc(-c4ccccc4F)c3)o2)c1`, the inhibition came to 0.9%. Take `Fc1ccc(-c2nc3n(c2-c2ccncc2)CCS3)cc1`: the inhibition worked out at 6.93%.

As to `C[C@@H](Oc1cc(-n2cnc3ccc(OCC4CCN(C)CC4)cc32)sc1C(N)=O)c1ccccc1Cl`, the inhibition turned out to be 93.6%. The same measure, in the same setting: the result for `FC(F)(F)c1cccc(Nc2nccc(-c3cnn4nc(-c5ccccc5)ccc34)n2)c1` reads 3.1%.

A further experiment has as its system T2, Receptor-type tyrosine-protein kinase FLT3 (Homo sapiens), P36888 [D835Y].
T2 sequence (whole entry): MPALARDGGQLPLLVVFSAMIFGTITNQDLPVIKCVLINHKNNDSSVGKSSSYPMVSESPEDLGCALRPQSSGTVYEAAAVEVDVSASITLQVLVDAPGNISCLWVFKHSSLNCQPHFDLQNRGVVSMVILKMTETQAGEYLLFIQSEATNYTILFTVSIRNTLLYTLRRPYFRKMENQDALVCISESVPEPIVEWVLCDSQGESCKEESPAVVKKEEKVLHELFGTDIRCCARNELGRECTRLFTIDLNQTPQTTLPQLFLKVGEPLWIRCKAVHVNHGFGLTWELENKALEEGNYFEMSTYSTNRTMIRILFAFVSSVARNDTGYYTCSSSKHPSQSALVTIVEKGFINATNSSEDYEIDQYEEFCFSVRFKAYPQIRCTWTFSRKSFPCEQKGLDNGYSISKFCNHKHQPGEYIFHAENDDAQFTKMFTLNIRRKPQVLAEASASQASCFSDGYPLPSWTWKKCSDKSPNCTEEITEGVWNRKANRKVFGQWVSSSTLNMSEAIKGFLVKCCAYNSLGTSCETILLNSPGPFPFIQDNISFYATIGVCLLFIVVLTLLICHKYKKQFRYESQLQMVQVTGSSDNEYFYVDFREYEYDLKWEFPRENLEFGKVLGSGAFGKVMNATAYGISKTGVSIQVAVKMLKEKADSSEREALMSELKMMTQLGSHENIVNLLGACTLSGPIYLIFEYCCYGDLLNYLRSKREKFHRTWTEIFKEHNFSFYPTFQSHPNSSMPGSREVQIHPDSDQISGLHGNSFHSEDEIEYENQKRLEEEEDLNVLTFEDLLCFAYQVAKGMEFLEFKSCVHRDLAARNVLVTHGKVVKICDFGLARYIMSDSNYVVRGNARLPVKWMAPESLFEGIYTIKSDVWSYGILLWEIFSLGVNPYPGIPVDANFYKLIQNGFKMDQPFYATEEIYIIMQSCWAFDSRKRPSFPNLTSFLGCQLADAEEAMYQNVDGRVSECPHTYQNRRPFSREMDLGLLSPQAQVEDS
Conditions: at 1 µM.
Take `Fc1ccc(-c2c(-c3ccncc3)nc3n2CCS3)cc1`: the inhibition is -4.22%.

Regarding `C/C(Nc1ccc(S(N)(=O)=O)cc1)=C1/C(=O)Nc2ccccc21`, the inhibition is 46.8%.

For the molecule `C[C@@H](Oc1cc(-n2cnc3ccc(OC4CCN(C)CC4)cc32)sc1C(N)=O)c1ccccc1Cl`, the inhibition amounted to 12.2%. The same measure, in the same setting: under `CCS(=O)(=O)c1ccc(OC)c(Nc2ncc(-c3ccccc3Cl)o2)c1` stands 17.4%; under `Cc1nnc(-c2ccc(C)c(-c3ccc(C(=O)NCc4ccc(Cl)cc4)cc3)c2)o1`, -0.11%; under `COc1ccc2ncn(-c3cc(O[C@H](C)c4ccccc4Cl)c(C(N)=O)s3)c2c1`, 2.74%. For `COc1cc(Nc2ncc3c(C)nc(-c4cccc(Oc5ccccc5)c4)n3n2)cc(OC)c1OC`, the inhibition is 20.2%. For `CN(C)CCCNc1nccc(-c2c(-c3ccc(F)cc3)nn3cc(C(F)(F)F)ccc23)n1`, the inhibition came to 2.47%. On the same count and under the same terms, under `CS(=O)(=O)CCNCc1ccc(-c2ccc3ncnc(Nc4ccc(OCc5ccccc5)c(Br)c4)c3c2)o1` stands -0.11%. For `COc1cc2ncn(-c3cc(OCCc4ccccc4)c(C(N)=O)s3)c2cc1OC`, the inhibition is 1.07%.

On to `O=C(NCC1CC1)c1ccc(-c2cccc(C(=O)NC3CC3)c2)cc1`, for which the inhibition came to 4.69%. The same measure, in the same setting: under `CN1CCN(CCCNc2nc3ccc(Oc4ccc(NC(=O)Nc5cc(C(F)(F)F)ccc5F)cc4)cc3[nH]2)CC1` stands 1.66%; under `CN(C)c1ccc2c(c1)/C(=C/Nc1ccc(S(N)(=O)=O)cc1)C(=O)N2`, 33.6%. On the same count and under the same terms, the result for `Clc1ccc(CNc2nccc(-c3cnn4ncccc34)n2)cc1` reads 2.01%; that for `COc1cccc(-n2cnc3c(N/N=C/c4ccncc4)ncnc32)c1`, 9.6%. Same read-out and setting: the result for `COc1ccc2cc(-c3c(-c4ccncc4)nc(-c4ccc([S+](C)[O-])cc4C)n3C)ccc2c1` (stereo unspecified) reads 4.56%; that for `c1ccc(-c2n[nH]cc2-c2ccnc(-c3ccc(OCCN4CCOCC4)cc3)c2)nc1`, 1.73%; that for `COc1cc2ncn(-c3cc(OCc4cccs4)c(C(N)=O)s3)c2cc1OC`, 1.62%.

For the molecule `CNC(=O)c1cncc(/C=C/c2c(C)cccc2C)c1`, the inhibition amounted to 5.46%.

As for `COc1cc(C)c(N(C)C(=O)CN(C)C)cc1Nc1nc(Nc2cccc(F)c2C(N)=O)c2cc[nH]c2n1`, the inhibition is 2.97%. In the case of `C#Cc1cccc(Nc2ncnc3ccc(OCCCCNCCS(C)(=O)=O)cc23)c1`, the inhibition came to 1.41%. The same measure, in the same setting: under `COC(=O)Nc1nc2ccc(Sc3ccc(NC(=O)Nc4cc(C(F)(F)F)ccc4F)cc3)cc2[nH]1` stands 6.34%; under `CCc1nccc2c1nc(-c1nonc1N)n2CC`, -1.94%. Same read-out and setting: the result for `COc1cc(Nc2ncc3c(C)nc(-c4cccc(C(F)(F)F)c4)n3n2)cc(OC)c1OC` reads 35.8%; that for `O=C1Nc2ccc(I)cc2C1=Cc1cc(Br)c(O)c(Br)c1`, 2.02%; that for `COc1cc2ncn(-c3cc(OCc4ccccc4C(F)(F)F)c(C(C)=O)s3)c2cc1OC`, 2.27%. Regarding `O=C(Nc1ccc(Oc2ccc3[nH]c(NC(=O)c4ccccc4)nc3c2)cc1)Nc1cc(C(F)(F)F)ccc1F`, the inhibition stood at 14%. The same measure, in the same setting: under `c1ccc(Oc2ccc(Nc3ncc(-c4ccccc4)o3)cc2)cc1` stands 1.21%; under `Fc1ccc(-c2ncn(CCCN3CCOCC3)c2-c2ccncc2)cc1`, 0.03%; under `CCS(=O)(=O)c1ccc(OC)c(Nc2ncc(-c3cccc(-c4ccccc4F)c3)o2)c1`, 45%. Turning to `Fc1ccc(-c2nc3n(c2-c2ccncc2)CCS3)cc1`, the inhibition was -0.91%. `C[C@@H](Oc1cc(-n2cnc3ccc(OCC4CCN(C)CC4)cc32)sc1C(N)=O)c1ccccc1Cl`: the inhibition came out at 11.7%. With `FC(F)(F)c1cccc(Nc2nccc(-c3cnn4nc(-c5ccccc5)ccc34)n2)c1`, the inhibition came to 26.7%.
